According to PubChem BioAssay (Tox21):
Inconclusive results are not listed. Calls of active or inactive are those of the source. Calls come from the whole dose curve. Square brackets hold non-standard residues; d marks the D form. Peptide text beside a SMILES is read from it. * marks the point of attachment. Sta = CC(C)C[C@H](N)[C@@H](O)CC(=O)O; Isovaleryl = CC(C)CC(=O)*

Assay: cAMP Responsive Elements (CRE) small molecule agonists, cell-based qHTS assay (AID 1963590)
Conditions: CRE-bla HEK293T, beta-lactamase FRET ratio, 3 h; series mostly up to 92.4 µM; activation: at the top concentration
Description: U.S. Tox21 Program National Center for Advancing Translational Sciences [NCATS] Division of Preclinical Innovation [DPI] U.S. Environmental Protection Agency [EPA] National Institutes of Environmental Health Sciences [NIEHS] National Toxicology Program [NTP] U.S. Food and Drug Administration [FDA] Tox21 Assay Overview: CREB (cyclic-AMP Responsive Element Binding Protein) is a cellular transcription factor. It binds to certain DNA sequences called cAMP Responsive Elements (CRE) and regulates the transcription of the genes. […] This cell line can be used to find agonists/antagonists of the cyclic AMP signaling pathway. The activation of the report gene under culture conditions can be detected by fluorescence intensity. This cell line has been used to screen the Tox21 10K compound library to identify agonists that induce oxidative stress.
Tox21 Assay Protocol Summary: CRE-bla Hek 293T cells were suspended in assay medium (DMEM containing 10% dialyzed FBS, 0.1 mM NEAA, 1 mM sodium pyruvate and 25 mM HEPES) and dispensed at 2,000 cells/5 uL /well into 1536-well black wall/clear bottom plates using a Multidrop Combi (ThermoFisher Scientific, Waltham, MA) dispenser. After the assay plates were incubated at 37 C/5% CO2 for 18 hrs, 23 nL of compounds dissolved in DMSO, positive controls or DMSO only was transferred to the assay plate by a pintool workstation (Kalypsys, San Diego, CA). After the plates were incubated at 37 C/5% CO2 for 3 hrs, 1 uL of LiveBLAzer B/G FRET substrate (Invitrogen, Carlsbad, CA) was added to each well using Bioraptr Flying Reagent Dispenser (FRD, Aurora Discovery, San Diego, CA). The plates were incubated at room temperature for 2 h.
% is set by controls: 0 for no effect and ±100 for the full control effect.

| Structure (SMILES) | activation |
| --- | --- |
| CC(COc1ccccc1)NC(C)C(O)c1ccc(O)cc1 (stereo not given) | 9.96% [at 42.5 µM] (inactive) |
| CCC(=O)c1cccc(Cl)c1 | -0.704% (inactive) |
| CCCc1ccc(O)c(OC)c1 | -0.229% (inactive) |
| CC(=O)OCC(=O)[C@@]1(O)CC[C@H]2[C@@H]3CCC4=CC(=O)C=C[C@]4(C)[C@@]3(F)[C@@H](O)C[C@@]21C | 1.15% [at 42.5 µM] (inactive) |
| Cn1c(=O)[nH]c2ncn(C)c2c1=O | -2.98% (inactive) |
| CC(C)(C)C(=O)CC(=O)C(C)(C)C | -0.646% (inactive) |
| CCCCOc1cc(C(=O)OCCN(CC)CC)ccc1N | 0.058% [at 42.5 µM] (inactive) |
| CC(C)CC(=O)N[C@H](C(=O)N[C@H](C(=O)N[C@@H](CC(C)C)[C@@H](O)CC(=O)N[C@@H](C)C(=O)N[C@@H](CC(C)C)[C@@H](O)CC(=O)O)C(C)C)C(C)C (Isovaleryl-VV[Sta]A[Sta]-OH) | 1.86% [at 42.5 µM] (inactive) |
| CN(C)c1ccc(C(c2ccccc2)c2ccc(N(C)C)cc2)cc1 | -3.41% (inactive) |
| CCOc1ccc(NC(=O)OC(C)C)cc1OCC | 0.587% (inactive) |
| COc1cc(C(C)C)ccc1C | -1.07% [at 19 µM] (inactive) |
| O[C@@H](CNC[C@H](O)[C@H]1CCc2cc(F)ccc2O1)[C@@H]1CCc2cc(F)ccc2O1 | 0.18% [at 42.5 µM] (inactive) |
| NC(=O)C1(N2CCCCC2)CCN(CCCC(=O)c2ccc(F)cc2)CC1 | -0.069% [at 42.5 µM] (inactive) |
| COc1ccc(-n2nc(CCC(=O)N(C)O)cc2-c2ccc(Cl)cc2)cc1 | 9.91% [at 42.5 µM] (inactive) |
| CCC(C)(CCCC(C)C)OC(C)=O (stereo not given) | 0.186% (inactive) |
| C=CCSSCCC | 0.633% (inactive) |
| O=NN(CCCl)C(=O)NCCCl | -0.397% [at 42.5 µM] (inactive) |
| CN(C)CCOC1=Cc2ccccc2Sc2ccc(Cl)cc21 | 3.69% [at 42.5 µM] (inactive) |
| C/C=C(\C)C=O | 0.59% (inactive) |
| CCCCCCCC(=O)OCC | 0.704% (inactive) |

| Structure (SMILES) | activation |
| --- | --- |
| Oc1cccc2cc3cccc(O)c3c(O)c12 | 0.462% (inactive) |
| ICCc1ccccc1 | 0.923% (inactive) |
| C/C=C/C(=O)OCC(C)C | -0.626% (inactive) |
| Cc1oc(=O)oc1COC(=O)[C@@H]1N2C(=O)[C@@H](NC(=O)[C@H](N)c3ccccc3)[C@H]2SC1(C)C | 0.58% [at 42.5 µM] (inactive) |
| CCCCCCCCCCCCCCCCCO | -0.514% [at 19 µM] (inactive) |
| C/C=C(\C)C(=O)OCCc1ccccc1 | 0.736% (inactive) |
| Cc1cc(N)c2cc(NC(=O)Nc3ccc4nc(C)cc(N)c4c3)ccc2n1 | 7.04% [at 42.5 µM] (inactive) |
| C=CC(C)(C)O | 0.569% (inactive) |
| CCc1ccc(CC)cc1 | -0.161% (inactive) |
| CC(C)[C@H](N)C(=O)OCCOCn1cnc2c(=O)[nH]c(N)nc21 | 0.763% [at 42.5 µM] (inactive) |
| C[C@H](N)[C@H](O)c1cccc(O)c1 | 2.67% [at 42.5 µM] (inactive) |
| C=C[Si](C)(C)O[Si](C)(C)C=C | -0.0791% (inactive) |
| OCCN(CCO)c1ccccc1 | 0.867% (inactive) |
| Cl[Si](Cl)(c1ccccc1)c1ccccc1 | -0.23% (inactive) |
| C/C(=N\[Si](C)(C)C)O[Si](C)(C)C | 0.146% (inactive) |
| C1=C\CC/C=C\CC/1 | -1.02% (inactive) |
| O=c1[nH]cccc1O | -0.162% (inactive) |
| C/C(=C(\CCOP(=O)(O)O)SC(=O)c1ccccc1)N(C=O)Cc1cnc(C)nc1N | 1.28% [at 8.39 µM] (inactive) |
| O=C1c2ccccc2C(=O)c2cc(Cl)ccc21 | -1.41% [at 8.39 µM] (inactive) |
| O=C(/C=C/c1ccccc1)OC/C=C/c1ccccc1 | -1% (inactive) |
